Assay outcomes deposited in PubChem BioAssay by National Center for Advancing Translational Sciences (NCATS).
In the library only some 19% were active in any assay of this set; here they are far more common.
LASV entry inh: Lassa virus entry inhibition | Lassa virus pseudotype entry inhibition, cell reporter | Potency, µM (titrated, usually from 37.9 µM), for inactives: at the top dose activity change, negative = inhibition, usual class: inhibitors | hit rate 1.2% among 300,000; calls by dose curve; tested in HEK293 cells; further: potency means the concentration at half of the fitted maximal effect; on the % scale 0 is the no-effect control and ±100 the full control effect; nearly all actives have a fitted effect of over 50% in size
Marburg entry inh: Marburg virus entry inhibition; Marburg virus pseudotyped entry inhibition, cell reporter; Potency, µM (doses to about 37.8 µM), for inactives: top-dose activity change, negative = inhibition, actives largely listed as inhibitors; hit rate 1.8% among 300,000; AID 540276; calls by dose curve; tested in HEK293 cells; further: potency means the concentration at half of the fitted maximal effect; on the % scale 0 is the no-effect control and ±100 the full control effect
Shiga inhibitor: inhibitors of Shiga toxin in Vero cells | Vero cells, Shiga toxin protein synthesis inhibition reporter | hit rate 9.2% among 290,000 | AID 2315 | inhibition, % at 38.7 µM; in the data active means inhibition mostly above about 28%, no sharp cut-off; inactive means mostly below about 43%; further: 0% is about no effect
Pf growth 48h: inhibits P. falciparum growth in the first generation, 48 h | hit rate 5.9% among 310,000 | AID 504832 | Potency, µM (top dose mostly 28.7 µM), for inactives: top-dose activity change, negative = inhibition, usual class: inhibitors | P. falciparum luciferase growth in erythrocytes, 48 h; further: potency means the concentration at half of the fitted maximal effect; on the % scale 0 is the no-effect control and ±100 the full control effect
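Parasite viability was followed by luminescence of a genomically integrated firefly luciferase. Cultures held 0.1% parasitemia at 2% hematocrit (final), incubated under 5% CO2 at 37 C.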
CHX counter: counter-screen hit for Shiga toxin inhibitors, cycloheximide; cell reporter, cycloheximide protein synthesis inhibition counterscreen; max response, %; hit rate 12% among 300,000; AID 2314; in the data active means max response mostly above about 13%, no sharp cut-off; inactive means mostly below about 14%; further: read at 38.3 µM for the half of the compounds with a filed dose; 0% is about no effect
Pf growth 96h: P. falciparum growth inhibition at 96 hour, primary screen for plastid delayed-death inhibitors. Potency, µM (highest dose often 28.7 µM), without a hit: top-dose activity change, negative = inhibition, actives largely listed as inhibitors. P. falciparum luciferase reporter growth, 96 h. hit rate 6.9% among 320,000; further: potency means the concentration at half of the fitted maximal effect; on the % scale 0 is the no-effect control and ±100 the full control effect
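Readout is luminescence from an integrated firefly luciferase in P. falciparum. Red cells, 2% hematocrit and 0.05% parasitemia final, were cultured with compound through two parasite generations (96 hours) at 37 C, 5% CO2.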
An asterisk follows results filed as active; ? = inconclusive; nt = no result given; + = active, no number; [ ] = remark or other dose. Unless noted, the call rests on the fitted dose curve; in most records, active means well fitted inhibition curve with a large enough effect; inconclusive means small, poorly fitted or top-dose-only effect, or another doubt; inactive means no such curve, though single readings can be large or run the other way.

SMILES	LASV entry inh	Marburg entry inh	Shiga inhibitor	Pf growth 48h	CHX counter	Pf growth 96h
CCCNC(=O)CN1CCN(c2ccc(NC(=O)c3ccc(OC)cc3)cc2C(=O)O)CC1	10%[46.1 µM]	nt	nt	nt	nt	nt
CC(=O)Nc1ccc(Nc2nnc(-c3ccc(C)c(S(=O)(=O)NCCO)c3)c3ccccc23)cc1	nt	nt	-3	?	-1	?
O=C(c1cc(C2CC2)nn1-c1ccccc1)N1CCN(c2ccccc2O)CC1	?	8%	nt	nt	nt	nt
Cn1c(Sc2ccc(Cl)cc2)c(C=O)c2ccccc21	-23%	-28%	9	12µM*	3	?
CCOc1cc(/C=N\NC(=O)CN2CCOCC2)ccc1OCc1ccc(F)cc1	0%	16%	-4	9.3µM*	-3	12µM*
CCOC(=O)c1cc(-c2ccccc2)n(CCC(=O)NCCc2ccccc2)c1C	11µM*	nt	nt	nt	nt	nt
O=C(O)/C=C\C(=O)Nc1ccccc1C#Cc1ccccc1	10%	3%	+	127%	59*	89%
Cc1cc(=O)oc2cc(OCC(=O)NC3CCCCC3)ccc12	6%	-12%[46.1 µM]	6	39%	22*	73%
Cc1ccc(NCC(=O)c2ccc(C)cc2)cc1	nt	nt	48*	46%	39*	-14%
NNc1nc2ccc(F)cc2s1	?	-1%	136*	51%	78*	-1%
O=c1sc2ccccc2n1CCOc1ccccc1	?	5%	66*	nt	39*	0%
Cc1ccccc1OCC(=O)Nc1ccncc1	6%	-10%	40	-2%	2	-43%
CC1CCCCN1C(=O)CSc1nc(C2CC2)nc2ccccc12 (configuration not stated)	-15%[46.1 µM]	?	-5	?	-7	-41%
COc1ccc(CCN(C)Cc2cccc3ccccc23)cc1OC	nt	nt	nt	?	2	6%
CCCCn1cnc2c(SCc3ccccc3F)nc(N)nc21	-6%	?	nt	nt	nt	nt
Oc1cc(OCc2ccccc2)ccc1-c1[nH]ncc1-c1ccccc1	-18%	12%[46.1 µM]	-5	?	0	?
Oc1c(Br)cc(-c2ccccc2)cc1Br	6%[46.1 µM]	9%[46.1 µM]	nt	nt	nt	nt
O=c1c2cc(NC(=S)NC3CCCC3)ccc2nc2n1CCCCC2	?	?	38	-10%	30*	?
O=C(Nc1ccc(F)cc1)N1CCN(c2nc3ccccc3s2)CC1	-17%	-26%	19	?	13	-7%
COc1ccc(-c2c(C)nn3c(N4CCN(c5ccccc5F)CC4)cc(C)nc23)cc1OC	-16%[46.1 µM]	-13%[46.1 µM]	nt	nt	nt	nt
CC(=O)n1nc(-c2ccc(Cl)cc2)nc1NCc1ccco1	-14%	?	50*	nt	31*	35%
Cc1cc(CN2CCCC(C(=O)Nc3ccc(-c4nc5ccccc5[nH]4)cc3)C2)n[nH]1 (configuration not stated)	-2%[46.1 µM]	?	42	?	29*	7%
CCCOC(=O)c1ccc(NC(=O)COC)cc1	0%	?	50*	nt	30	99%
Cc1cc(Nc2cccc(Cl)c2)nc(NCc2ccccc2)n1	-15%	?	-10	0.74µM*	-2	0.47µM*
COc1cc(OC)cc(C(=O)NNC(=O)c2ccc3c(c2)OCCO3)c1	-17%	17%	nt	nt	nt	nt
SMILES	LASV entry inh	Marburg entry inh	Shiga inhibitor	Pf growth 48h	CHX counter	Pf growth 96h
Cc1nc(N)nc(N/N=C/c2c(F)cccc2Cl)n1	22%	?	31	7%[0.00184 µM]	-2	48%
Cc1cccc(NC(=O)C(=O)NCC(c2cccnc2)N2CCN(Cc3ccccc3)CC2)c1 (configuration not stated)	-28%[46.1 µM]	nt	nt	nt	nt	nt
Oc1ccccc1CN1CCCC(N2CCN(c3cccc(C(F)(F)F)c3)CC2)C1 (configuration not stated)	nt	nt	nt	1.5µM*	-1	148%
COc1ccccc1-c1ccc(Nc2ccc(C(=O)N3CCOCC3)cc2)nn1	6%	-2%	20	-2%	12	8%
COc1ccc(-c2c(NC(=O)c3ccco3)oc3ccccc3c2=O)cc1	nt	nt	20	-6%	7	76%
O=C(CNC(c1ccccc1)c1ccccc1)Nc1cc([N+](=O)[O-])ccc1Cl	?	?	-9	?	-3	13µM*
CC1OC(Nc2ccc(N=Nc3ccccc3)cc2)C(O)C(O)C1O (configuration not stated)	10%[46.1 µM]	10%[46.1 µM]	118*	132%	37*	28%
COCCSc1nnc(NC(=O)CCS(=O)(=O)c2ccccc2)s1	-11%	11µM*	-3	8%	-5	41%
O=C(CC12CC3CC(CC(Br)(C3)C1)C2)Nc1cccc(S(=O)(=O)NC2=NCCC2)c1	-11%[46.1 µM]	-1%[46.1 µM]	-3	-8%	1	?
Nc1ccc(NC(=O)NC2CCCCC2)cc1	2%	-20%[46.1 µM]	61*	84%	38*	-5%
O=C(CSc1nc2[nH]ncc2c(=O)[nH]1)Nc1ccccc1C(F)(F)F	4%	-6%	nt	?	nt	-1%
CN(C)CCCNC(=O)c1cc(S(=O)(=O)N2CCOCC2)ccc1F	?	11%	11	12%	0	nt
COc1ccc2[nH]c(C)c(C(=O)CN3CCN(C(=O)c4ccco4)CC3)c2c1	0%	-14%	-12	?	14	nt
COc1cc(C(=O)NCC2(N3CCCCC3)CCCCC2)ccc1OCC(=O)N1CCOCC1	nt	nt	6	-5%	-3	11%
O=C1CSC(c2nn(-c3ccccc3)cc2-c2cc3ccccc3oc2=O)N1Cc1ccco1 (configuration not stated)	?	?	-6	?	-2	?
FC(F)(F)c1ccc(CN2CCNCC2)cc1	-1%	?	2	3%	3	10%
Cc1ccc(C)c(N/C=C(\C#N)c2nc3ccccc3o2)c1	14%	16%	nt	nt	nt	nt
CCCN1CCc2c(sc(NC(=O)CCS(=O)(=O)c3ccccc3)c2C(=O)OC)C1	-22%	?	-8	?	7	13µM*
Cc1[nH]n(-c2ccccc2)c(=O)c1N=Nc1ccc(C(=O)O)cc1	2%[46.1 µM]	29%[46.1 µM]	-5	5%	10	4%
O=C(NCCC1CC1(Cl)Cl)c1ccc([N+](=O)[O-])cc1 (configuration not stated)	14%	25%	44	nt	25*	20%
O=C(Nc1ccccc1F)C1COc2ccccc2O1 (configuration not stated)	nt	nt	43*	8%	33*	?
CCCCNC(=O)CCC(=O)Nc1ccc2nc(N3CCC(C)CC3)cc(C)c2c1	nt	nt	55*	-5%	30*	?
COCCCNC(=O)/C=C/c1c(Cl)cccc1Cl	8%	16%	30	40%	3	25%
